Measurements taken from PMC9911399, “Two distinct binding modes provide the RNA-binding protein RbFox with extraordinary sequence specificity”.
Numbering of substitutions follows the chain as printed; changes in the protein carry UniProt numbers. Whole data set: some 16,000 sequences, median “ka relative to ugcaugu” near 0.096, cut for the highest 2% near 0.35. This excerpt belongs to a sample that is enriched for the highest values.

B1: CACAGAG (DNA:RNA)
RNA: GGGAGACCGGAAUUCAGAUUGUCCCACAGAGUUAAAUCCCGUCGUAGCCACCA
DNA 1: CAATCTGAATTCCGGTCTCCC
DNA 2: TGGTGGCTACGACGGGATT
B2: ACGGAAU (DNA:RNA)
RNA: B1 RNA with C25A, A26C, C27G, A28G, G29A, G31U
DNA 1: CAATCTGAATTCCGGTCTCCC
DNA 2: TGGTGGCTACGACGGGATT
B3: AUGUUAC (DNA:RNA)
RNA: B1 RNA with C25A, A26U, C27G, A28U, G29U, G31C
DNA 1: CAATCTGAATTCCGGTCTCCC
DNA 2: TGGTGGCTACGACGGGATT
B4: CGGGGCG (DNA:RNA)
RNA: B1 RNA with A26G, C27G, A28G, A30C
DNA 1: CAATCTGAATTCCGGTCTCCC
DNA 2: TGGTGGCTACGACGGGATT
B5: GAGAGUA (DNA:RNA)
RNA: B1 RNA with C25G, C27G, A30U, G31A
DNA 1: CAATCTGAATTCCGGTCTCCC
DNA 2: TGGTGGCTACGACGGGATT
B6: AGAAAUG (DNA:RNA)
RNA: B1 RNA with C25A, A26G, C27A, G29A, A30U
DNA 1: CAATCTGAATTCCGGTCTCCC
DNA 2: TGGTGGCTACGACGGGATT
B7: GAGUAUG (DNA:RNA)
RNA: B1 RNA with C25G, C27G, A28U, G29A, A30U
DNA 1: CAATCTGAATTCCGGTCTCCC
DNA 2: TGGTGGCTACGACGGGATT
B8: AGAUUGU (DNA:RNA)
RNA: GGGAGACCGGAAUUCAGAUUGUCCAGAUUGUUUAAAUCCCGUCGUAGCCACCA
DNA 1: CAATCTGAATTCCGGTCTCCC
DNA 2: TGGTGGCTACGACGGGATT
B9: AAGAGAA (DNA:RNA)
RNA: B1 RNA with C25A, C27G, G31A
DNA 1: CAATCTGAATTCCGGTCTCCC
DNA 2: TGGTGGCTACGACGGGATT
B10: GUUAAUG (DNA:RNA)
RNA: B1 RNA with C25G, A26U, C27U, G29A, A30U
DNA 1: CAATCTGAATTCCGGTCTCCC
DNA 2: TGGTGGCTACGACGGGATT
B11: GGGAAUG (DNA:RNA)
RNA: B1 RNA with C25G, A26G, C27G, G29A, A30U
DNA 1: CAATCTGAATTCCGGTCTCCC
DNA 2: TGGTGGCTACGACGGGATT
B12: AGAAUGU (DNA:RNA)
RNA: B8 RNA with U28A
DNA 1: CAATCTGAATTCCGGTCTCCC
DNA 2: TGGTGGCTACGACGGGATT
B13: GAGUAUC (DNA:RNA)
RNA: B8 RNA with A25G, G26A, A27G, U29A, G30U, U31C
DNA 1: CAATCTGAATTCCGGTCTCCC
DNA 2: TGGTGGCTACGACGGGATT
B14: GGAAAUG (DNA:RNA)
RNA: B8 RNA with A25G, U28A, U29A, G30U, U31G
DNA 1: CAATCTGAATTCCGGTCTCCC
DNA 2: TGGTGGCTACGACGGGATT
B15: AAGAAUG (DNA:RNA)
RNA: B1 RNA with C25A, C27G, G29A, A30U
DNA 1: CAATCTGAATTCCGGTCTCCC
DNA 2: TGGTGGCTACGACGGGATT
B16: AAGAUUG (DNA:RNA)
RNA: B1 RNA with C25A, C27G, G29U, A30U
DNA 1: CAATCTGAATTCCGGTCTCCC
DNA 2: TGGTGGCTACGACGGGATT
B17: UCAUCAU (DNA:RNA)
RNA: B8 RNA with A25U, G26C, U29C, G30A
DNA 1: CAATCTGAATTCCGGTCTCCC
DNA 2: TGGTGGCTACGACGGGATT
B18: UGCGCUU (DNA:RNA)
RNA: B8 RNA with A25U, A27C, U28G, U29C, G30U
DNA 1: CAATCTGAATTCCGGTCTCCC
DNA 2: TGGTGGCTACGACGGGATT
B19: AUGACGC (DNA:RNA)
RNA: B8 RNA with G26U, A27G, U28A, U29C, U31C
DNA 1: CAATCTGAATTCCGGTCTCCC
DNA 2: TGGTGGCTACGACGGGATT
B20: CACUACU (DNA:RNA)
RNA: B1 RNA with A28U, G29A, A30C, G31U
DNA 1: CAATCTGAATTCCGGTCTCCC
DNA 2: TGGTGGCTACGACGGGATT

These binders were tested against T1, RBFOX1 RRM RbFoxmut (Fox-RRM*) (Homo sapiens, UniProt Q9NWB1 109-208, R118D;E147R;N151S;E152T) (assay: EMSA; HiTS-Eq, 1 nM pool, 10 min; buffer printed only for the single-RNA assays: 10 mM Tris pH 7.5, 150 mM NaCl, 3.4 mM EDTA, 0.001% NP-40, 30 C). Conditions: tags: His6 N-terminal (pET28a); label: 5' 32P.
T1 sequence: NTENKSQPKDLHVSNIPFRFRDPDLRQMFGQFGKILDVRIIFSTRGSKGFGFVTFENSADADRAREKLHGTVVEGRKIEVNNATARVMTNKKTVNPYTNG
In short: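 Purified RbFox RRM, wild type or mutant, was incubated for 10 min in 50 µL with 1 nM of a 5′-radiolabelled RNA pool carrying 7 randomized nucleotides, whose flanks were annealed to DNA oligonucleotides, over a series of increasing protein concentrations. Unbound RNA was resolved on 8% native PAGE, cut out, reverse-transcribed, barcoded by PCR and sequenced on an Illumina HiSeq 2500. Relative association constants were derived from changes in read counts for each RNA species versus the control reaction and normalised to the cognate motif.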

Q: How did the binding signal turn out when B1 was run?
A: 0.124 KA relative to UGCAUGU

Q: For B2, which binding signal is on record?
A: 0.115 KA relative to UGCAUGU

Q: For B3, which binding signal is on record?
A: 0.161 KA relative to UGCAUGU

Q: With B4 as the binder, how does the binding signal read?
A: 0.16 KA relative to UGCAUGU

Q: With B5 as the binder, how does the binding signal read?
A: 0.143 KA relative to UGCAUGU

Q: B6 was tested. Which binding signal did it give?
A: 0.121 KA relative to UGCAUGU

Q: B7 was tested. Which binding signal did it give?
A: 0.795 KA relative to UGCAUGU

Q: Which binding signal does the source give for B8 here?
A: 0.222 KA relative to UGCAUGU

Q: How did the binding signal turn out when B9 was run?
A: 0.115 KA relative to UGCAUGU

Q: B10 was tested. Which binding signal did it give?
A: 0.138 KA relative to UGCAUGU

Q: B11 was tested. Which binding signal did it give?
A: 1.15 KA relative to UGCAUGU

Q: With B12 as the binder, how does the binding signal read?
A: 0.798 KA relative to UGCAUGU

Q: How did the binding signal turn out when B13 was run?
A: 0.237 KA relative to UGCAUGU

Q: B14 was tested. Which binding signal did it give?
A: 0.177 KA relative to UGCAUGU

Q: How did the binding signal turn out when B15 was run?
A: 1.07 KA relative to UGCAUGU

Q: With B16 as the binder, how does the binding signal read?
A: 0.223 KA relative to UGCAUGU

Q: Which binding signal does the source give for B17 here?
A: 0.0991 KA relative to UGCAUGU

Q: B18 was tested. Which binding signal did it give?
A: 0.095 KA relative to UGCAUGU

Q: Which binding signal does the source give for B19 here?
A: 0.0829 KA relative to UGCAUGU

Q: For B20, which binding signal is on record?
A: 0.0793 KA relative to UGCAUGU
